SMILES strings stand for the structures. Calls of active or inactive are those of the source. The calls were made as follows: active = hit-call score of the fitted dose curve at least 0.9, where 1 is the maximum; inactive = score below 0.9.

The results in this text go back to PubChem BioAssay (EPA / NIEHS).

Read-out in assay [1]: Human Leukocyte Antigen - DR isotype (HLADR), HLA-DRA (gene 3122)
In words: BSK_BE3C_HLADR: BioMAP Diversity Plus: BE3C Assay for Human Leukocyte Antigen - DR isotype (HLADR) Biomarker Activity (AID 2283032). The conditions noted are these: primary human bronchial epithelial cells; actives raise or lower the signal. Summed up: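 Cell-surface HLA-DR ELISA readout at 24 h after dosing in the BE3C primary human lung bronchial epithelial system; gain or loss of signal against DMSO, with parallel sulforhodamine B staining of total protein for overt cytotoxicity.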

Read-out in assay [2]: Vascular cell adhesion molecule 1 (VCAM1), VCAM1 (gene 7412)
In words: BSK_4H_VCAM1: BioMAP Diversity Plus: 4H Assay for Vascular cell adhesion molecule 1 (VCAM1) Biomarker Activity (AID 2283033).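 As to outcome: cell-surface VCAM-1 protein measured by ELISA.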 The following applies: primary human endothelial cells (HUVEC); actives raise or lower the signal. In a few lines: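 VCAM-1 ELISA read 24 h after chemical dosing of HUVEC in the BioMAP 4H system, with gain or loss of signal fitted relative to DMSO. Parallel SRB staining (560 nm) checked overt cytotoxicity.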

Read-out in assay [3]: Interferon-gamma inducible Protein 10 (IP10), CXCL10 (gene 3627)
In words: BSK_BE3C_IP10: BioMAP Diversity Plus: BE3C Assay for Interferon-gamma inducible Protein 10 (IP10) Biomarker Activity (AID 2283034). The conditions noted are these: primary human bronchial epithelial cells; actives raise or lower the signal. In a few lines:
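IP-10 quantified by ELISA in human primary bronchial epithelial cell cultures at 24 hours post-dosing. Gain or loss of signal fitted relative to DMSO; parallel SRB staining assessed overt cytotoxicity.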

Read-out in assay [4]: Monokine induced gamma interferon (MIG), CXCL9 (gene 4283)
Kind of assay: BSK_BE3C_MIG: BioMAP Diversity Plus: BE3C Assay for Monokine induced gamma interferon (MIG) Biomarker Activity (AID 2283035). The conditions noted are these: primary human bronchial epithelial cells; actives raise or lower the signal. In a few lines:
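hu bronchial epithelial 1° cells, 24 h cpd; MIG by ELISA; bidirectional fit, DMSO = baseline.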

Read-out in assay [5]: Transforming growth factor beta 1 (TGFb1), TGFB1 (gene 7040)
Kind of assay: BSK_BE3C_TGFb1: BioMAP Diversity Plus: BE3C Assay for Transforming growth factor beta 1 (TGFb1) Biomarker Activity (AID 2283036;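 as to outcome: TGF-b1 protein level measured by ELISA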). The conditions noted are these: primary human bronchial epithelial cells; actives raise or lower the signal. In a few lines: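 ELISA readout of TGF-b1 from human lung bronchial epithelial primary cells, taken 24 h post-treatment. Gain or loss of signal fitted relative to DMSO baseline, with parallel SRB staining for overt cytotoxicity.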

Read-out in assay [6]: Plasminogen activator inhibitor-1 (PAI1), SERPINE1 (gene 5054)
In words: BSK_BE3C_PAI1: BioMAP Diversity Plus: BE3C Assay for Plasminogen activator inhibitor-1 (PAI1) Biomarker Activity (AID 2283037). The conditions noted are these: primary human bronchial epithelial cells; actives raise or lower the signal. In a few lines: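 PAI-1 was measured by ELISA in human primary bronchial epithelial cultures 24 h after chemical dosing, with cytotoxicity checked by SRB total-protein staining in parallel cultures. Activity was fitted in both directions relative to DMSO.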

Read-out in assay [7]: urokinase plasminogen activator (uPA), PLAU (gene 5328)
Kind of assay: BSK_BE3C_uPA: BioMAP Diversity Plus: BE3C Assay for urokinase plasminogen activator (uPA) Biomarker Activity (AID 2283038).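 As to outcome: uPA protein level quantified by ELISA in cell cultures; uPA read one day after compound addition.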 The following applies: primary human bronchial epithelial cells; actives raise or lower the signal. In a few lines: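 Human primary bronchial epithelial cells were exposed to chemical for 24 h, then uPA levels were measured by ELISA. Responses were fitted bidirectionally against DMSO as negative control and baseline. Parallel SRB staining of total protein gauged overt cytotoxicity.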

Read-out in assay [8]: Urokinase-type plasminogen activator receptor (uPAR), PLAUR (gene 5329)
In words: BSK_BE3C_uPAR: BioMAP Diversity Plus: BE3C Assay for Urokinase-type plasminogen activator receptor (uPAR) Biomarker Activity (AID 2283039).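 As to outcome: cells exposed to compound for one day before measurement.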 The following applies: primary human bronchial epithelial cells; actives raise or lower the signal. In a few lines:
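uPAR levels were measured by ELISA after 24 h compound treatment of primary human bronchial epithelial cells, fitted in both directions relative to DMSO. Parallel SRB staining served as the cytotoxicity read-out.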

Read-out in assay [9]: Interleukin-6 (IL6), IL6 (gene 3569)
Kind of assay: BSK_CASM3C_IL6: BioMAP Diversity Plus: CASM3C Assay for Interleukin-6 (IL6) Biomarker Activity for (AID 2283040). The conditions noted are these: primary human coronary artery smooth muscle cells; actives raise or lower the signal.

Read-out in assay [10]: Tissue plasminogen activator (tPA), PLAT (gene 5327)
Kind of assay: BSK_BE3C_tPA: BioMAP Diversity Plus: BE3C Assay for Tissue plasminogen activator (tPA) Biomarker Activity (AID 2283041).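 As to outcome: tPA level quantified by ELISA one day after compound addition.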 The conditions noted are these: primary human bronchial epithelial cells; actives raise or lower the signal. Summed up:
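tPA measured by ELISA 24 h after dosing human primary bronchial epithelial cells (BE3C system). Changes in either direction were fitted against DMSO. Parallel cultures were stained with SRB to flag overt cytotoxicity.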

`CN(C)C(=O)Nc1ccc(Oc2ccc(Cl)cc2)cc1`: the outcome in assay [1], in assay [2], in assay [3], in [4], in assay [6] and in [7] was inactive. Moreover, in assay [8], the outcome was inactive. The AC50 (usually the concentration at which the activity in the assay is half-maximal) is 3.97 µM (active) in assay [5], 0.0427 µM (active) in assay [9] and 4.19 µM (active) in [10].
As for `C1=CC2C3C=CC(C3)C2C1` (centres undefined), the outcome in assay [1], in [2], in assay [3], in [4], in assay [5] and in assay [6] was inactive. Further, the result in [7], in [8], in assay [9] and in assay [10] was inactive.
In the case of `CN(C)C(=S)SC(=S)N(C)C`, the AC50 in [1] was 13.7 µM (active); in [2], 26.9 µM (active); in [3], 34.7 µM (active); in assay [4], 34.9 µM (active); in assay [7], 19.9 µM (active); in [8], 31.7 µM (active). For the same compound, the result in assay [5], in assay [6], in assay [9] and in assay [10] was inactive.
In the case of `Cc1cc(CCC(=O)OCCOCCOCCOC(=O)CCc2cc(C)c(O)c(C(C)(C)C)c2)cc(C(C)(C)C)c1O`, the result in assay [1], in assay [2], in assay [4], in assay [6], in assay [7] and in assay [8] was inactive. Besides, the outcome in assay [9] and in assay [10] was inactive. Moreover, the AC50 in assay [3] was 10.1 µM (active); in [5], 17.8 µM (active).
Regarding `CC(=O)Nc1ccc(C(=O)CCl)cc1`, the AC50 in assay [1] was 15.1 µM (active); in assay [2] it was 6.74 µM (active); in assay [3] it was 25.6 µM (active); in [4], 33.3 µM (active); in assay [8], 31.7 µM (active); in assay [9] it was 10.6 µM (active). Moreover, the result in [5], in assay [6] and in assay [7] was inactive.
Turning to `O=C1OC2(c3ccccc31)c1ccc(O)c(Br)c1Oc1c2ccc(O)c1Br`, the AC50 was 10.3 µM (active) in assay [1], 20 µM (active) in assay [2], 3.97 µM (active) in [5] and 20 µM (active) in [10]. Further, the outcome in assay [3], in assay [4], in assay [6], in assay [7], in assay [8] and in assay [9] was inactive.
Regarding `IC(I)I`, the result in assay [1], in assay [2], in [3], in assay [4], in assay [5] and in [6] was inactive. The result in assay [7], in assay [8], in assay [9] and in [10] was inactive.
`CC1(C)C2=CCCC(C)(C)[C@]23CC[C@H]1C3`: the AC50 was 20 µM (active) in [1]; 20 µM (active) in [3]; 20 µM (active) in [5]; 30.2 µM (active) in assay [9]; 31.5 µM (active) in assay [10]. The result in assay [2], in assay [4], in [6], in assay [7] and in [8] was inactive.
Turning to `C=C(C)C(=O)OCCOCCOCCOCCOC(=O)C(=C)C`, the result in assay [1], in assay [2], in [3], in assay [4], in assay [5] and in assay [6] was inactive. Moreover, the result in [7], in [8], in assay [9] and in assay [10] was inactive.
Consider `CC(=O)C1(C)CC2=C(CCCC2(C)C)CC1C` (centres undefined), for which the AC50 in assay [1] was 13.8 µM (active); in [2], 9.63 µM (active); in assay [3] it was 25.6 µM (active); in [4], 34.9 µM (active); in assay [5], 12.8 µM (active); in assay [6], 20 µM (active). In addition, the AC50 in [7] was 20 µM (active); in assay [8], 20 µM (active); in [9], 14 µM (active); in assay [10], 12.7 µM (active).
In the case of `C=C(C)C(=O)OCCOCCOCCOC(=O)C(=C)C`, the AC50 in assay [1] is 3.97 µM (active). Moreover, the outcome in assay [2], in assay [3], in assay [4], in assay [5], in assay [6] and in [7] was inactive. Moreover, the result in assay [8], in assay [9] and in [10] was inactive.
As to `c1ccc2cc(Nc3ccc(Nc4ccc5ccccc5c4)cc3)ccc2c1`, the result in assay [1], in assay [2], in [3], in [4], in assay [5] and in assay [6] was inactive. Further, the result in assay [7], in assay [8], in assay [9] and in [10] was inactive.
